# Most compounds without a hit are left out; they make up all but 5% or so of the library.
# HEK293 cAMP cs – qHTS Assay for Agonists of the Thyroid Stimulating Hormone Receptor: Activators of Intracellular cAMP Concentrations in Parental HEK 293. parental HEK293 CNG cAMP sensor, membrane potential fluorescence. Potency, µM (top dose mostly 57.1 µM), for inactives: top-dose activation, usual class: activators. actives 2.5% (n = 73,000). AID 938, 2007; note: % of control where 0% means no effect; nearly all actives have a fitted effect of over 55% in size
#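 Parental HEK 293 cells stably expressing a modified CNG channel (no TSHR) report cAMP rise as membrane depolarization. Membrane potential dye with 100 uM RO 20-1724 was loaded for 60 min at room temperature, then compound added for 30 min; fluorescence read at 590 nm.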
# TSHR agonist – qHTS Assay for Agonists of the Thyroid Stimulating Hormone Receptor | Thyrotropin receptor (Homo sapiens), P16473 | HEK293-CNG-TSHR cells (CNG channel as cAMP sensor), membrane potential dye, cAMP | Potency, µM (doses to about 57.1 µM), inactives show at the highest dose activation, hits mostly activators | actives 0.48% (n = 73,000) | AID 926, 2007; active = well fitted activation curve with a large enough effect in the main read-out, with a control signal flat, not every such curve was filed as active; inconclusive = small, poorly fitted or top-dose-only effect, or a change in a side signal; inactive = no such curve, though single readings can be large or run the other way; % of control where 0% means no effect;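 note: the control signal comes from parental cells without the receptor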
#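 cAMP rise detected as CNG-channel membrane depolarization by fluorescent dye (emission 590 nm), 30 min after compound, following 60 min dye loading containing 100 uM RO 20-1724 at room temperature. Cells: TSHR/CNG HEK 293, with parental CNG HEK 293 as control.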
# Caspase-7 inhib – qHTS Assay for Allosteric/Competitive Inhibitors of Caspase-7 | recombinant caspase-7, Ac-DEVD-AFC fluorescence rate | actives 0.02% (n = 75,000) | Potency, µM (highest dose often 57.5 µM), inactives show at the highest dose activity change, negative = inhibition, most hits filed as inhibitors; active = well fitted inhibition curve with a large enough effect in the main read-out, with a control signal flat, not every such curve was filed as active; inconclusive = small, poorly fitted or top-dose-only effect, or a change in a side signal; note: % of control where 0% means no effect
# CRE Fsk mod – Cell signaling CRE-BLA (Fsk stim); CHO CRE-bla reporter (cAMP response element driving beta-lactamase), forskolin EC10, beta-lactamase ratio; Potency, µM (doses to about 38.2 µM), inactives show at the highest dose activity change, negative = inhibition, actives largely listed as activators; actives 2.5% (n = 71,000); active = well fitted activation curve with a large enough effect in the signal ratio, with a control signal flat, not every such curve was filed as active; inconclusive = small, poorly fitted or top-dose-only effect, or effect the other way, or a change in a side signal; the % refers to the signal ratio; note: % of control where 0% means no effect
#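 AC50 values, positive or negative, reflect shifts in EC10 NKH 477-induced CRE-bla reporter activity in CHO cells. Incubation lasted 3 h at 37 °C before CCF4 substrate (2 h, room temperature) and ratiometric 460/530 nm reading.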
# Casp1 inh – qHTS Assay for Allosteric/Competitive Inhibitors of Caspase-1; P29466; Caspase-1 enzyme, Ac-WEHD-AFC fluorogenic rate; Potency, µM (top dose mostly 57.5 µM), for the others: top-dose activity change, negative = inhibition, most hits filed as inhibitors; actives 0.03% (n = 75,000);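 note: plate controls were vehicle for no effect and no substrate for full effect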
# USP2a inhib – qHTS Assay for Inhibitors of Ubiquitin-specific Protease USP2a | Ubiquitin carboxyl-terminal hydrolase 2 (Homo sapiens), O75604 | USP2a enzymatic assay, qHTS inhibition | Potency, µM (highest dose often 38.3 µM), for inactives: top-dose activity change, negative = inhibition, actives largely listed as inhibitors | actives 0.1% (n = 60,000) | AID 927, 2007; note: nearly all actives have a fitted effect of over 60% in size
#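 Coupled readout: USP2-cleaved Ub-PLA2 (20nM final) turns over NBD C6-HPC (20uM final), Ex 460nm/Em 535nm after 2.5 h, time-zero read flagging artifacts. Enzyme (20nM final, pH 8.0 Tris) given 30 min RT with compound first; NEM defines full inhibition.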
# * hit, by the source's call; ? = inconclusive; · = no result given; [ ] = remark or other dose. Unless noted, calls come from the whole dose curve; as a rule, active = well fitted curve in the direction sought with a large enough effect; inconclusive = small, poorly fitted or top-dose-only effect, or another doubt; inactive = no such curve, though single readings can be large; an effect the other way counts as inactive or inconclusive. Potency is the fitted concentration of half-maximal effect.
SMILES,HEK293 cAMP cs,TSHR agonist,Caspase-7 inhib,CRE Fsk mod,Casp1 inh,USP2a inhib
FB(F)F,-7%,-1%,-3%,-5%,-3%,·
CC(C)n1c(C(=O)OCC(=O)NCc2ccc3c(c2)OCO3)cc2occc21,16µM*,?,-2%,19%,-7%,0%
Cc1sc2ncnc(NCc3ccco3)c2c1C,?,?,-18%,?,-5%,3%
Cc1cc(F)ccc1OC1C=CC(c2ccc3c(c2)OCO3)OC1CO (stereo unspecified),-7%[11.4 µM],-4%[11.4 µM],-3%[11.5 µM],·,-1%[11.5 µM],·
CCN1CCN(c2nc(-c3cccnc3)nc3ccccc23)CC1,10%,·,3%,?,0%,-4%
CCN1CCN(C(=O)CS(=O)(=O)Cc2nc(-c3ccc(C)cc3)oc2C)CC1,13%,11%,-2%,-8%,1%,·
NC(=O)N[C@H]1NC(=O)NC1=O,13µM*,?,2%[25.7 µM],1%[17.1 µM],-10%[25.7 µM],-15%[17.1 µM]
CC(=O)C=NCC(=O)O,2%[11.4 µM],6%[11.4 µM],0%[11.5 µM],-2%[7.6 µM],-1%[11.5 µM],·
CCSc1nc2c(cnn2-c2ccc(C)cc2)c(=O)[nH]1,3%,-10%[11.4 µM],-1%,10µM*,-3%,·
CC(C)[C@H](N=Cc1ccccc1O)C(=O)O,1%[11.4 µM],4%[11.4 µM],1%[11.5 µM],2%[7.6 µM],1%[11.5 µM],·
COc1ccc2nc3c(nc2c1)C(=O)c1ccccc1-3,-5%,2%,-5%,·,-10%,·
CC1CCN(c2oc(-c3cccc4ccccc34)nc2C#N)CC1,17%,11%,?,10µM*,·,1%
COc1ccc(NC(=O)C2CCN(c3nc(C)nc4c3CCC4)CC2)cc1,32µM*,?,-3%,-5%,0%,9%
Cc1nc2sc3c(c2c(=O)n1/N=C/c1ccco1)CCCC3,25µM*,?,0%,-3%,0%,0%
Cc1nc2cnc(OCc3ccccc3)nc2n(CCc2ccccc2)c1=O,10µM*,?,-4%,?,2%,-15%
COc1cccc(-c2nn(C)c3sc(C(=O)NCc4ccccn4)cc23)c1,-4%,1%,-1%,7.9µM*,-3%,42%
COc1cc(OC)c(-c2nn3c(-c4ccncc4)nnc3s2)cc1OC,0%,-1%,-2%,?,-1%,-29%
Nc1nc(CSc2nc3ccccc3[nH]2)nc(N2CCOCC2)n1,-4%,3%,1%,10µM*,3%,3%
COC(=O)[C@H](C)[C@@H]1C[C@@]1(C)[C@@H](NC(=O)OCc1ccccc1)c1ccccc1,16µM*,?,-3%,-14%,-4%,·
CC(C)CO[C@H](c1ccc2c(c1)OCO2)[C@H](C)Br,9%[11.4 µM],2%[11.4 µM],0%[11.5 µM],11%[7.6 µM],-2%[11.5 µM],·
COC(=O)c1ccccc1Nc1cc(C)nc2nc(C)nn12,6%,6%,1%,13µM*,0%,·
O=S(=O)(c1ccccc1)N1CCC[C@@]2(CCN(Cc3ccccc3)C2)C1,?,?,0%,-12%,-1%,40%
CCOC(=O)c1[nH]c2ccccc2c1NC(=O)c1nonc1C,-7%,-4%,-6%,·,-3%,·
C[C@@H](C(=O)NCc1ccccc1)[C@H]1C[C@]1(C)[C@H](NC(=O)OCc1ccccc1)c1ccccc1,16µM*,?,-4%,?,-1%,·
COc1ccc(CNc2cc(-c3ccccc3Cl)ncn2)c(OC)c1,20µM*,?,-11%,?,-4%,15%
SMILES,HEK293 cAMP cs,TSHR agonist,Caspase-7 inhib,CRE Fsk mod,Casp1 inh,USP2a inhib
O=C(Nc1ccc(Cl)cc1C(=O)Nc1ccc(Br)cn1)c1ccco1,20µM*,?,-1%,23%,0%,29%
c1ccc(OCCSc2nnnn2C2CCCCC2)cc1,25µM*,?,-3%,9%,-3%,-9%
COc1ccccc1CCn1c(=O)c(-c2ccccc2)nc2cncnc21,4µM*,?,-10%,?,-7%,24%
CCOC(=O)c1ccccc1Nc1cc(C)nc2nc(C)nn12,18%,15%,-2%,13µM*,-2%,·
Cc1ccc(-c2nc(CS(=O)(=O)CC(=O)N3CC(C)CC(C)C3)c(C)o2)cc1 (stereo unspecified),32µM*,?,-3%,-1%,0%,·
O=C(O)[C@@H]1[C@@H](C(=O)Nc2ncccn2)[C@@H]2C=C[C@@H]1O2,-3%[11.4 µM],-1%[11.4 µM],-1%[11.5 µM],8%[7.6 µM],4%[11.5 µM],·
C=CCn1cnc2c(c1=O)c1nc3ccccc3nc1n2-c1ccccc1,0%,-1%,-11%,26%,-16%,-3%
Cc1c2c(nc3c(C(=O)NC4CCCC4)cnn13)CCCC2,?,?,-1%,2.5µM*,3%,1%
CCn1c(SCc2nc3ccccc3c(=O)[nH]2)nc2ccccc2c1=O,?,?,-2%,2.5µM*,-1%,18%
Cc1c(/C=N/n2cnnc2)c2ccccc2n1CCOc1ccc(Cl)cc1,10%,10%,-3%,?,-5%,40%
Cc1ccc2[nH]c(=O)c(CN(Cc3ccccc3)Cc3nnnn3C3CCCC3)cc2c1,25µM*,?,-1%,-1%,?,31%
CN(C)c1ccc(C2(c3ccc(N(C)C)cc3)OC(=O)c3cc(N(C)C)ccc32)cc1,1%,-2%,-12%,?,-6%,·

# Screening results (PubChem)
